# From PubChem BioAssay AID492998 (Southern Research Specialized Biocontainment Screening …, 2010)
# Screen size: about 2,300 compounds; about 550 (24%) were called active. The list is a sample of the results. Measured potencies and affinities stand elsewhere. Unmarked numbers belong to inactive results. How the calls were made is not given here.
# Experiment: Vero E6 cell cytotoxicity, dose response, cytotoxicity control for non-replicating M. tuberculosis project, secondary assay (AID 492998);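 further: 100% = vehicle-treated cells and 0% = background wells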
# Details: series mostly up to 20 µM; viability: at the top concentration
row,Compound,viability [%]
1,CCOC(=O)CC(NS(=O)(=O)Cc1ccccc1)c1ccc(C)cc1 (stereo not drawn),80
2,CCOC(=O)COn1c2c(c3c4no[n+]([O-])c4ccc31)CCCC2,99.8
3,COC(=O)c1ccccc1NC(=O)C1CC(c2ccc(F)cc2)=NO1 (stereo not drawn),79.8
4,COc1cc(/C=C2/C(=O)NN(c3cccc(C)c3)C2=O)ccc1OC(=O)c1ccco1,99.8
5,O=C(Oc1cccc2cccnc12)c1cccc(-n2cnnn2)c1,97.1
6,Cc1nc2ccc(NC(=O)c3ccc([N+](=O)[O-])cc3[N+](=O)[O-])cc2s1,90.1
7,CCN(CC)CCNC(=O)c1[nH]c2ccc(OCc3ccccc3)cc2c1C,80.3
8,CSc1ccccc1NC(=O)c1cc(C(C)C)on1,91.5
9,O=C(COc1ccc(-c2ccccc2)cc1)Nc1cccnc1,91.4
10,O=C(OCC(=O)N1CCCCC1)c1cc2ccccc2cc1O,92.3
11,CCOC(=O)c1cc2cc3ccccc3cc2oc1=O,99.8
12,CCOC(=O)COc1ccc(C(=O)c2ccccc2)c(O)c1,99.3
13,Cc1ccn2nc(S(=O)(=O)Nc3c(F)cccc3F)nc2n1,104
14,CN(C)CC/C=C1\c2cc(Cl)ccc2Sc2cc(F)c(F)cc21,81.6
15,Nc1nc2ccccc2n1C(=O)c1ccc(F)cc1,88.6
16,COc1ccc(C(=O)Nc2ccccc2C(=O)N/N=C/c2ccco2)cc1,102
17,Cn1c(NC(=O)c2ccccc2)nc2ccccc21,78.7
18,CCn1cc(/C=N\NC(=O)c2ccc(F)cc2)cn1,110
19,Cc1nc2ccc(NC(=O)COc3cccc(F)c3)cc2s1,99.7
20,O=C(COC(=O)c1cccc([N+](=O)[O-])c1)NCc1cccs1,99.3
21,COc1ccc(CN2CCC(C(=O)Nc3ccc(Oc4cccnc4)cc3)CC2)c(C)c1C,91.2
22,CSCCOC(=O)COc1ccc(/C=N/NC(=O)c2c(Cl)cnn2C)cc1,101
23,O=C(COc1ccc(Br)cc1)N/N=C1/SCC(=O)N1Cc1ccco1,91.2
24,O=C(C/C=N\OCc1ccc([N+](=O)[O-])cc1)Nc1ccc(Br)cc1,85.4
25,COc1ccccc1CCNC(=O)c1ccc(C)o1,102
26,NC1=NC[C@H](Cc2ccc(O)cc2)N1CCc1cccc2ccccc12,89.6

row,Compound,viability [%]
1,Cc1ccc(NCCC(=O)c2cccs2)cc1,86.7
2,CCCCCCCC(=O)NNC(=O)c1ccc(F)cc1,89.9
3,Cc1ccc(-c2noc(CCCC(=O)Nc3cccnc3)n2)cc1,93.5
4,O=C(N/N=C/C=C/c1ccccc1)c1ccccn1,106
5,CCc1ccc(/C=N/NC(=O)c2ccccn2)cc1,97.9
6,CCCCCCCC(=O)N/N=C(/C)c1c(O)cc(C)oc1=O,84.1
7,CCCc1cc(C(=O)Nc2ccccc2SC)no1,109
8,COC(=O)CCCC(=O)N1CCCC(C(=O)c2ccc(-c3ccccc3)cc2)C1 (stereo not drawn),105
9,CSc1nnc(Cc2ccc3c(c2)OCO3)o1,103
10,COc1cccc(/C=N/N2C(=O)CSC2=S)c1O,81
11,O=C(OCn1nnc2ccccc2c1=O)c1cccs1,104
12,COc1ccc2cc(C(=O)C3CCCN(Cc4cccc(C)n4)C3)ccc2c1 (stereo not drawn),73
13,S=c1c2c(nc3nc[nH]n13)CCC2,101
14,CC1(C)CC(=O)C2=C(C1)OC(N)=C(C#N)C2C#Cc1ccccc1 (stereo not drawn),101
15,Cc1ccc(NC(=O)C(=O)NNC(=O)c2ccccc2C)cc1Cl,87.8
16,O=C(NC1CCOc2ccccc21)c1ccc(Cl)nc1 (stereo not drawn),92.5
17,CCOC(=O)COc1ccc(C(=O)Nc2cccc(Cl)c2C)cc1,91.2
18,CCOC(=O)C(=CNNc1cccc(Cl)c1)C(=O)OCC,90.4
19,Cc1cc(OCCOCCNCc2ccccc2)ccc1C(C)C,95.5
20,O=C(OCC#CCSc1nc2ccccc2o1)c1ccco1,96.6
21,O=C(CCNc1cccc(F)c1)c1cccc([N+](=O)[O-])c1,81
22,O=C(Nc1ccccc1N1CCCC1)c1cccc(F)c1,103
23,COc1ccc(O)c(C(=O)CC(=O)c2ccc(F)cc2)c1,74
24,C/C(=N\O)c1cc(Cl)ccc1O,94.6
25,CC12CC3CC(C)(C1)CC(C(=O)N1CCCC1)(C3)C2,110
26,CSc1ccc(CNc2ncc(-c3cccc([N+](=O)[O-])c3)n2C)cc1,95.1

row,Compound,viability [%]
1,COc1cccc(NC(=O)COC(=O)Cc2ccc(Br)cc2)c1,108
2,CC(C)(C)NCC1(CO)SC(N)=NC1=O (stereo not drawn),95.3
3,Cc1cc(C)nc(SC2CC(=O)N(c3ccc(C)c(C)c3)C2=O)n1 (stereo not drawn),72.2
4,Cc1ccc2nc(C)c3c(c2c1)COC3,100
5,O=C(COc1ccccc1)NC1CCCCC1,107
6,O=C(OCn1nnc2ccccc2c1=O)C1CCCCC1,94.4
7,Cc1cc2cc(CNC(=O)COc3ccccc3)ccc2n1C,96.2
8,CC1CC(C)CN(CCOCCSc2ccc(Cl)cc2)C1 (stereo not drawn),87
9,COc1ccc(Cl)cc1N=Cc1c(O)c2ccccc2oc1=O,76.4
10,O=C(COC(=O)c1cc(Br)ccc1Cl)NC1CCCC1,105
11,COC(=O)COc1ccc(S(=O)(=O)N2CCN(c3ccccc3F)CC2)cc1,102
12,O=C1/C(=C\c2ccco2)SC(=S)N1c1ccc(O)cc1,103
13,Cc1ccccc1OCCC(=O)OCC(=O)NNC(=O)c1cccs1,104
14,CCSc1ncc(/C=N/Nc2ccc(Cl)cc2)n1C,90.2
15,O=C(COC(=O)CCc1c[nH]c2ccccc12)Nc1ccc([N+](=O)[O-])cc1,101
16,CCCCOC(=O)C1CCCC(C(=O)OCCCC)N1 (stereo not drawn),113
17,O=C(COc1ccc2c(c1)CCC2)Nc1ccccn1,95.7
18,O=C1NC(=O)N(Cc2ccc(F)cc2)C(=O)/C1=C\c1ccc([N+](=O)[O-])s1,93.5
19,O=C1NC(=O)N(Cc2ccco2)C(=O)/C1=C\c1cccn1CCOc1ccc(Cl)cc1,98.7
20,OC(CNCCc1ccc(C(F)(F)F)cc1)COc1cccc2ccccc12 (stereo not drawn),82
21,O=C(COC(=O)c1cc(Cl)ccc1O)c1ccc2c(c1)OCO2,105
22,O=C1CC(Sc2ncccn2)C(=O)N1c1ccccc1C(F)(F)F (stereo not drawn),102
23,CCOC(=O)c1c(NC(=O)C2COc3ccccc3O2)sc2c1CC(C)(C)NC2(C)C (stereo not drawn),85.6
24,CCOC(=O)CCS(=O)(=O)c1nc(-c2ccccc2)cc(C(F)(F)F)n1,95.2
25,CCOc1ccc2ccccc2c1/C=N/NC(=O)c1ccncc1,95.5
26,COc1ccc(NC(=O)Nc2ccc(O)c3ccccc23)cc1,75.5
